PubChem BioAssay (EPA / NIEHS)
Activity calls are given as the source filed them. How the source made its calls: active means hit-call score of the fitted dose curve at least 0.9, where 1 is the maximum; inactive means score below 0.9.

How the values were obtained:
[1] = ATG_ISRE_CIS: Attagene CIS-FACTORIAL HepG2 Assay for human Interferon Regulatory Factor 1 (IRF1) binding to an Interferon-Stimulated Response Element (ISRE) (AID 2282948); conditions: HepG2 ISRE cis-reporter (Attagene), mRNA transcription readout; actives raise or lower the signal
Outline: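 Multiplexed mRNA reporter readout in human liver HepG2 cells: cis-element-driven reporters transfected, compound added for 24 h, transcripts amplified, fluorescently labelled and sized by capillary electrophoresis; curve fitting bidirectional against DMSO.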

[2] = ATG_M_32_CIS: Attagene CIS-FACTORIAL HepG2 Assay for M32 Transcription Factor (Internal Marker) (AID 2282949); conditions: HepG2 Attagene cis-factorial M32 reporter, mRNA; actives raise or lower the signal;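 further: background control marker of the multiplexed CIS panel rather than a real target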
Outline: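 HepG2 human liver cells transiently transfected with cis-promoter-driven multiple reporter transcription units, dosed 24 h. Reporter mRNA quantified by RT-PCR, FAM-labelled primer extension, HpaI digest and capillary electrophoresis; bidirectional fit versus DMSO baseline.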

[3] = ATG_M_06_CIS: Attagene CIS-FACTORIAL HepG2 Assay for M06 Transcription Factor (Internal Marker) (AID 2282950); conditions: HepG2 Attagene CIS-FACTORIAL M06 internal marker reporter; actives raise or lower the signal
Outline: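 Terse: HepG2, transient MRTU transfection (FuGene 6), 24 h dosing; total RNA, oligo(dT) RT, PCR, FAM label, HpaI cut, capillary electrophoresis; bidirectional fit vs DMSO baseline; background-control endpoint.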

[4] = target: Hypoxia-inducible factor 1-alpha (Homo sapiens) (UniProt Q16665); test: ATG_HIF1a_CIS: Attagene CIS-FACTORIAL HepG2 Assay for human Hypoxia Inducible Factor 1 (HIF1A) (AID 2282951); conditions: HepG2 Attagene cis-factorial HIF1a reporter transcription; actives raise or lower the signal
Chain of Hypoxia-inducible factor 1-alpha (Homo sapiens) (Q16665 whole entry, looked up): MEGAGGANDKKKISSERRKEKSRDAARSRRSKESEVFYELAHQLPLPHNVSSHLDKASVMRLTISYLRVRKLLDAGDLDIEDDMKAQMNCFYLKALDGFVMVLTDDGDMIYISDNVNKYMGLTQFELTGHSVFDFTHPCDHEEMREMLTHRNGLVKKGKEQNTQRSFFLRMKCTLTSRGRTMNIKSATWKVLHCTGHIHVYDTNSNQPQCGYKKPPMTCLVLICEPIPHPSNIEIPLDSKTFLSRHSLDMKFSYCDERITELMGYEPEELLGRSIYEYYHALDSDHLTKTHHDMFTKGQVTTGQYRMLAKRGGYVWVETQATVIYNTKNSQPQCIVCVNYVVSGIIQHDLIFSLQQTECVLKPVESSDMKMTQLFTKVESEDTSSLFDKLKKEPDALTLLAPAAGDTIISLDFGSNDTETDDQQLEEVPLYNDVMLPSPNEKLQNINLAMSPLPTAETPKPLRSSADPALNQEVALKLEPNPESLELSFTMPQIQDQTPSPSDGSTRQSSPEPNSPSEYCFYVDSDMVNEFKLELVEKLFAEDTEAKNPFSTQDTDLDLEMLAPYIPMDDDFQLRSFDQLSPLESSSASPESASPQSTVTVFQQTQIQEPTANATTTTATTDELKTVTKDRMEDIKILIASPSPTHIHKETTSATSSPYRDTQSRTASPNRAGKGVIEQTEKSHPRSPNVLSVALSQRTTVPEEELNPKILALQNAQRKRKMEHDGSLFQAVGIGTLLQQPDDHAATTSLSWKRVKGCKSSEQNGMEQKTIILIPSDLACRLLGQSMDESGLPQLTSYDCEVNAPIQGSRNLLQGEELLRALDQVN
Outline: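 After 24 h chemical exposure of reporter-transfected HepG2 cells, reporter cDNA was PCR-amplified, labelled by 6-FAM primer extension (2 min 95 C, 20 s 68 C, 10 min 72 C), HpaI-cut (2 h, 37 C) and analysed by CE.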

[5] = ATG_MRE_CIS: Attagene CIS-FACTORIAL HepG2 Assay for human Metal Responsive Element (MRE) (AID 2282954); conditions: HepG2 MRE cis-reporter transcription, Attagene multiplex; actives raise or lower the signal
Outline: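 Measured here is mRNA induction from an MRE cis-element reporter in HepG2 after 24 h, quantified by fluorescence of labelled RT-PCR products on capillary electrophoresis; gain- and loss-of-signal fits use DMSO as baseline.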

[6] = target: Paired box protein Pax-6 (Homo sapiens) (UniProt P26367); test: ATG_Pax6_CIS: Attagene CIS-FACTORIAL HepG2 Assay for human Paired Box 6 (PAX6) (AID 2282956); conditions: HepG2 CIS-FACTORIAL PAX6 reporter transcription, RNA readout; actives raise or lower the signal
Chain of Paired box protein Pax-6 (Homo sapiens) (P26367 whole entry, looked up): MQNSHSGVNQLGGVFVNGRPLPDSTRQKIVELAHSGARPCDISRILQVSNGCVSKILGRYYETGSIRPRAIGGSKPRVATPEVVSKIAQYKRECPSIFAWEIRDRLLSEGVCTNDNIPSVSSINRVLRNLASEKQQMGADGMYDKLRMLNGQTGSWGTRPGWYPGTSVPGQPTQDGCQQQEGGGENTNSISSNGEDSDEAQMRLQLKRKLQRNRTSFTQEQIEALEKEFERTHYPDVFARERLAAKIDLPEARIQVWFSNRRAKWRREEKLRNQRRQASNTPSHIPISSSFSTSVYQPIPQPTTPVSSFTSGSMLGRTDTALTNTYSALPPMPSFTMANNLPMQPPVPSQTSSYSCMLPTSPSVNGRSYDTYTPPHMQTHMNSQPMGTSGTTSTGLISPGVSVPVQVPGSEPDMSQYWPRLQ
Outline: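 Fluorescent RT-PCR products separated by capillary electrophoresis report PAX6-linked promoter mRNA in HepG2 cells 24 h post-dose. Curves fitted bidirectionally, DMSO as negative control.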

[7] = ATG_PXRE_CIS: Attagene CIS-FACTORIAL HepG2 Assay for human Pregnane X Receptor Element (PXRE) (AID 2282957); conditions: HepG2 Attagene CIS-FACTORIAL PXRE reporter, mRNA; actives raise or lower the signal
Outline: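 Using HepG2 transfected with multiple reporter transcription units, endogenous factor-driven transcription was scored as reporter mRNA after 24 h exposure.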

[8] = ATG_PPRE_CIS: Attagene CIS-FACTORIAL HepG2 Assay for human Peroxisome Proliferator-activated Response Element (PPRE) (AID 2282958); conditions: HepG2 PPRE cis-element reporter, Attagene transcription factor profiling; actives raise or lower the signal
Outline: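 PPRE activity in HepG2: transient cis-reporter transfection, 24 h compound incubation, reporter mRNA by RT-PCR and CE fluorescence; gain/loss fitted against DMSO.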

[9] = ATG_RORE_CIS: Attagene CIS-FACTORIAL HepG2 Assay for human RAR-related Orphan Receptor Element (RORE) (AID 2282959); conditions: HepG2 Attagene cis-factorial RORE reporter, mRNA; actives raise or lower the signal
Outline: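 A 24-hour exposure of transfected HepG2 hepatoma cells precedes RNA isolation and reporter RT-PCR. Labeled products are digested with HpaI and resolved by capillary electrophoresis, with gain or loss of signal scored relative to DMSO.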

[10] = ATG_Sox_CIS: Attagene CIS-FACTORIAL HepG2 Assay for human SRY-box transcription factor (SOX) (AID 2282960); conditions: HepG2 Attagene cis-factorial SOX reporter, mRNA; actives raise or lower the signal
Outline: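 HepG2, cis reporter units, 24 h exposure. Reporter mRNA: RT-PCR → FAM labelling → HpaI → CE fluorescence. Bidirectional fit vs DMSO.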

[11] = target: Transcription factor Sp1 (Homo sapiens) (UniProt P08047); test: ATG_Sp1_CIS: Attagene CIS-FACTORIAL HepG2 Assay for human Specificity Protein 1 (Sp1) (AID 2282961); conditions: HepG2 Sp1 cis-reporter transcription, actives raise or lower the signal
Chain of Transcription factor Sp1 (Homo sapiens) (P08047 whole entry, looked up, the tested form may be a part): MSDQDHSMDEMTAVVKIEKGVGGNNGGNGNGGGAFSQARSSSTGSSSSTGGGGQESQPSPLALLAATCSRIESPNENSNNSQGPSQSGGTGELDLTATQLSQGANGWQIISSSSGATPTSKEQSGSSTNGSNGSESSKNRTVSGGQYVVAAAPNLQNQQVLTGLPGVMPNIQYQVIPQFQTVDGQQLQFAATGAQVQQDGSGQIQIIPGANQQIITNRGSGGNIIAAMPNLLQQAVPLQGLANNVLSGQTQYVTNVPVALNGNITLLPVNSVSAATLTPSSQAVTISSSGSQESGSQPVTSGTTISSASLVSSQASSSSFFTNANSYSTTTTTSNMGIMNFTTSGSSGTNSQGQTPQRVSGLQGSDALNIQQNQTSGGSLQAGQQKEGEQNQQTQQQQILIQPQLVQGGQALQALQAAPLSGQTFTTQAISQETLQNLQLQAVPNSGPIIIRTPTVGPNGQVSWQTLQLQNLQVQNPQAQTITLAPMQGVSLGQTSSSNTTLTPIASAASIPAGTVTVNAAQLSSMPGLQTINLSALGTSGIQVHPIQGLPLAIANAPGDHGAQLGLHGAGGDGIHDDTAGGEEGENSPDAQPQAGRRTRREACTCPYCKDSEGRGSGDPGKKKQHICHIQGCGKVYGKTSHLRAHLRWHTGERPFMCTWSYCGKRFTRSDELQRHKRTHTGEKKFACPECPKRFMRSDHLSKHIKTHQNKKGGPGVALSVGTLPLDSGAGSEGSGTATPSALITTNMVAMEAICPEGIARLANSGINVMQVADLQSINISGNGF
Outline: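 Liver-derived HepG2 cells, cis-element reporter library, 24 h treatment; RNA isolated, cDNA amplified with reporter-specific primers, FAM-labeled fragments sized on capillary analyzer. DMSO baseline, bidirectional curve fit.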

[12] = ATG_SREBP_CIS: Attagene CIS-FACTORIAL HepG2 Assay for human Sterol Regulatory Element Binding (SREBP) (AID 2282962); conditions: HepG2 Attagene cis-factorial SREBP reporter, mRNA; actives raise or lower the signal
Outline: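 Endogenous factor activity is measured in HepG2 through multiplexed reporter units under cis-element control. Following a 24 h incubation, reporter transcripts are reverse-transcribed, PCR-amplified and sized by capillary electrophoresis; activity is fitted in both directions relative to DMSO.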

[13] = target: Signal transducer and activator of transcription 3 (Homo sapiens) (UniProt P40763); test: ATG_STAT3_CIS: Attagene CIS-FACTORIAL HepG2 Assay for human Signal Transducer and Activator of Transcription 3 (STAT3) (AID 2282963); conditions: HepG2, Attagene cis-factorial STAT3 reporter transcription; actives raise or lower the signal
Chain of Signal transducer and activator of transcription 3 (Homo sapiens) (P40763 whole entry, looked up, the tested form may be a part): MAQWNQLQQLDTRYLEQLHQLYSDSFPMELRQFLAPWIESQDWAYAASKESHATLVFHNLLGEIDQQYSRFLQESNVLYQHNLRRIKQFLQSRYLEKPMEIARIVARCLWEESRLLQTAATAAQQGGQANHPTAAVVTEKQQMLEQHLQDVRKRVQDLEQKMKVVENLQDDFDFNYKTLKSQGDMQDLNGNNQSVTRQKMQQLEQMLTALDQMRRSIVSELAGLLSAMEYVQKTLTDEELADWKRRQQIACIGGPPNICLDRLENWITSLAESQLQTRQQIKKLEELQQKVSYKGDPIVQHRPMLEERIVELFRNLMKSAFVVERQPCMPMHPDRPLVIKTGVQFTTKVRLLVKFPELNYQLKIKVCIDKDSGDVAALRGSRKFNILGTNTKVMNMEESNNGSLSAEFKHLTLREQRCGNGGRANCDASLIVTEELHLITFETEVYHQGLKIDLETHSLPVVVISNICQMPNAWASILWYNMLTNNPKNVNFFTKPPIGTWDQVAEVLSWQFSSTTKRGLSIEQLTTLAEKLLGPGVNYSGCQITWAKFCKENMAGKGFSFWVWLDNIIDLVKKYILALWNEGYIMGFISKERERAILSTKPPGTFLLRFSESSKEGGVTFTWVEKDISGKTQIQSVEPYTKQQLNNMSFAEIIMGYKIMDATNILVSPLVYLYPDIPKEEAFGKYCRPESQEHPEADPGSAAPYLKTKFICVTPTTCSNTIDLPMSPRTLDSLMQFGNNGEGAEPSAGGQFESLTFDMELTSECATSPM
Outline: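 Fluorescence intensity of 6-FAM-labelled reporter fragments, separated by capillary electrophoresis after RT-PCR, gave the signal. Cells were HepG2 transfected with cis-element reporter units and treated 24 h; fitting was bidirectional relative to DMSO.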

[14] = ATG_TA_CIS: Attagene CIS-FACTORIAL HepG2 Assay for human TA Basal Promoter (AID 2282964); conditions: HepG2 Attagene CIS-factorial TA basal promoter reporter; actives raise or lower the signal
Outline: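 Transfected HepG2, 24 h compound exposure; RNA → RT-PCR → FAM primer extension → HpaI cut → CE fluorescence. Gain/loss-of-signal fitted against DMSO negative control. Background-control readout.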

[15] = ATG_TCF_b_cat_CIS: Attagene CIS-FACTORIAL HepG2 Assay for human T-Cell-Factor with beta-catenin (TCF/b-cat) (AID 2282965); conditions: HepG2 TCF/beta-catenin cis-reporter transcription, actives raise or lower the signal
Outline: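 Cells of the HepG2 line carry transiently transfected reporter units whose promoters respond to endogenous factors. Twenty-four hours post-dosing, reporter mRNA induction is measured by fluorescent RT-PCR and capillary electrophoresis, with DMSO as baseline.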

[16] = ATG_TAL_CIS: Attagene CIS-FACTORIAL HepG2 Assay for human TAL Basal Promoter (AID 2282966); conditions: HepG2 Attagene cis-factorial TAL promoter reporter; actives raise or lower the signal;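 further: background control endpoint measuring basal TAL promoter reporter mRNA not a specific factor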
Outline: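 After 24 hours of chemical exposure, transfected HepG2 cells yielded RNA that was converted to 6-FAM-labelled, HpaI-digested reporter fragments for capillary electrophoresis. Values derive from bidirectional fitting against DMSO controls.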

[17] = target: Heat shock factor protein 1 (Homo sapiens) (UniProt Q00613); test: ATG_HSE_CIS: Attagene CIS-FACTORIAL HepG2 Assay for human Heat Shock Transcription Factor 1 (HSE) (AID 2282953); conditions: HepG2 HSE cis-reporter, Attagene RNA transcription; actives raise or lower the signal
Chain of Heat shock factor protein 1 (Homo sapiens) (Q00613 whole entry, looked up, the tested form may be a part): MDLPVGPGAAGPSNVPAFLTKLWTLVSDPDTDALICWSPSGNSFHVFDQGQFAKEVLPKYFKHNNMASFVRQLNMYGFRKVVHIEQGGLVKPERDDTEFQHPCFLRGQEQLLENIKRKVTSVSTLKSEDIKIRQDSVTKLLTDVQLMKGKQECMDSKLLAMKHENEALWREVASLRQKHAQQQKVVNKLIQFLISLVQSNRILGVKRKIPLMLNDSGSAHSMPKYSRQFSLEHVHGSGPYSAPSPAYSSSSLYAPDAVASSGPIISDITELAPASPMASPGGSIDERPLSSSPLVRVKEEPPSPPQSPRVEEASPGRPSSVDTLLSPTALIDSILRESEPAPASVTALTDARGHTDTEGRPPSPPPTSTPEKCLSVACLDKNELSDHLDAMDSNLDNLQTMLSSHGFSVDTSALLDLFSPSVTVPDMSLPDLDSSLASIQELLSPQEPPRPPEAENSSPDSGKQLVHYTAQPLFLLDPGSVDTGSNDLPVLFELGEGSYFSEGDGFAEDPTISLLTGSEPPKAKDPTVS
Outline: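 Read-out: fluorescence of reporter-specific RT-PCR fragments separated by capillary electrophoresis. HepG2 carrying transfected cis-element reporter units; 24 h dosing; activity fitted in both directions relative to DMSO baseline.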

[18] = ATG_TGFb_CIS: Attagene CIS-FACTORIAL HepG2 Assay for human Transforming Growth Factor (TGF) (AID 2282967); conditions: HepG2 Attagene CIS TGFb reporter, mRNA transcription; actives raise or lower the signal
Outline: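 Readout: fluorescently labeled reporter cDNA fragments resolved by capillary electrophoresis after RT-PCR. Transfected HepG2 cells dosed for 24 h; endogenous TF activity at TGFB1-linked cis element; gain or loss fitted relative to DMSO.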

[19] = ATG_PBREM_CIS: Attagene CIS-FACTORIAL HepG2 Assay for human Phenobarbital-responsive Enhancer Module (PBREM) (AID 2282955); conditions: HepG2 PBREM cis-reporter, Attagene multiplexed transcription; actives raise or lower the signal
Outline: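 Measures endogenous factor action on a phenobarbital-responsive enhancer module. HepG2 transiently carrying cis reporters, 24 h treatment, mRNA read-out by RT-PCR plus capillary electrophoresis.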

CN(C)CCN(C)C
outcome [1]: inactive
outcome [2]: inactive
outcome [3]: inactive
outcome [4]: inactive
outcome [5]: inactive
outcome [6]: inactive
outcome [7]: inactive
outcome [8]: inactive
outcome [9]: inactive
outcome [10]: inactive
outcome [11]: inactive
outcome [12]: inactive
outcome [13]: inactive
outcome [14]: inactive
outcome [15]: inactive
outcome [16]: inactive

CC(=O)CN(CC(C)=O)N=O
outcome [1]: inactive
outcome [2]: inactive
outcome [3]: inactive
outcome [4]: inactive
outcome [5]: inactive
outcome [6]: inactive
outcome [7]: inactive
outcome [9]: inactive
outcome [10]: inactive
outcome [11]: inactive
outcome [12]: inactive
outcome [13]: inactive
outcome [14]: inactive
outcome [16]: inactive

CCOP(=O)(OCC)SCCSCC
outcome [1]: inactive
outcome [2]: inactive
outcome [3]: inactive
outcome [4]: inactive
outcome [17]: inactive
outcome [5]: inactive
AC50 [7]: 57.2 µM (active)
outcome [9]: inactive
outcome [10]: inactive
outcome [11]: inactive
outcome [12]: inactive
outcome [13]: inactive
outcome [14]: inactive
outcome [15]: inactive
outcome [18]: inactive

CC(C)(C)c1ccccc1O
outcome [1]: inactive
AC50 [2]: 170 µM (active)
outcome [3]: inactive
AC50 [4]: 182 µM (active)
AC50 [5]: 149 µM (active)
outcome [19]: inactive
AC50 [7]: 23.9 µM (active)
outcome [8]: inactive
AC50 [9]: 160 µM (active)
AC50 [10]: 100 µM (active)
outcome [11]: inactive
AC50 [12]: 163 µM (active)
outcome [13]: inactive
outcome [14]: inactive
outcome [15]: inactive
outcome [16]: inactive
outcome [18]: inactive
